# Screens deposited in PubChem BioAssay by National Center for Advancing Translational Sciences (NCATS).
# Shown is part of a subset that was picked to be rich in hits.
# AmpC detergent = AmpC beta-lactamase inhibition with detergent present; P00811; AmpC hydrolysis of nitrocefin, absorbance 480 nm, 0.01% Triton; Potency, µM (series often up to 114 µM), inactives show top-dose activity change, negative = inhibition, hits mostly inhibitors; hit rate 0.041% among 370,000;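 note: potency is the fitted concentration of half-maximal effect; 0% = no-compound wells and -100% = no-enzyme wells; nearly all actives have a fitted effect of over 25% in size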
# Target sequence (P00811 whole entry, looked up): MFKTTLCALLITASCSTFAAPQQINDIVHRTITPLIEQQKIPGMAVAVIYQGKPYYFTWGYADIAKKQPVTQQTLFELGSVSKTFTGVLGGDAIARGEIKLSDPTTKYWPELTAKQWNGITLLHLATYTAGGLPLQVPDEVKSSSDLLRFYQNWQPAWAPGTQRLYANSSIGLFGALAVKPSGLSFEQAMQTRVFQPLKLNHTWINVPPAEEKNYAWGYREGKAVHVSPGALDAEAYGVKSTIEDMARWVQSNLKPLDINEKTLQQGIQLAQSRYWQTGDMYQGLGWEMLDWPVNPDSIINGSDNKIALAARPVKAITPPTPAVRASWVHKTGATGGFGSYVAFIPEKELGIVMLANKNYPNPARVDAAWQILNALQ
#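 20 mM phosphate pH 7.0 + 0.01% (detergent screen) or 0.0001% Triton X-100; 5.3 nM AmpC reagent; cpd preinc 15 min RT; nitrocefin (800 uM stock) to start; A480 q20 s × 4 min; Activity was normalised to no-enzyme and no-compound control wells.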
# Shiga toxin inh = inhibitors of Shiga toxin in Vero cells | Vero cells, Shiga toxin protein synthesis inhibition reporter | inhibition, % at 38.7 µM | hit rate 9.2% among 290,000; in the data active = inhibition mostly above about 28%, no sharp cut-off; inactive = mostly below about 43%; note: 0% is about no effect
# NS1 function inh = influenza NS1 inhibition; Potency, µM (doses to about 46.1 µM), inactives show at the highest dose activity, positive = more growth; hit rate 0.4% among 270,000; AID 2326; calls by dose curve; note: potency is the fitted concentration of half-maximal effect; actives are rising curves; nearly all actives have a fitted effect of over 50% in size
#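 Read-out: OD600 growth recovery of NS1-expressing budding yeast. Cells grown overnight at 30C in -URA glucose medium, washed, resuspended and diluted 1:100 in 2% galactose assay medium, pH 6.0. Same strain lacking NS1 served as positive control.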
# AmpC inh no detg = blocks E. coli AmpC beta-lactamase in detergent-free assay; P00811; AmpC nitrocefin hydrolysis, absorbance 480 nm, 0.0001% Triton; Potency, µM (highest dose often 57.1 µM), for inactives: at the highest dose activity change, negative = inhibition, hits mostly inhibitors; hit rate 0.52% among 330,000;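 note: potency is the fitted concentration of half-maximal effect; plate controls were no compound for no effect and no enzyme for full effect; nearly all actives have a fitted effect of over 20% in size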
#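 20 mM phosphate pH 7.0 + 0.01% (detergent screen) or 0.0001% Triton X-100; 5.3 nM AmpC reagent; cpd preinc 15 min RT; nitrocefin (800 uM stock) to start; A480 q20 s × 4 min; Activity was normalised to no-enzyme and no-compound control wells.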
# CHX counter = counter-screen hit for Shiga toxin inhibitors, cycloheximide | cell reporter, cycloheximide protein synthesis inhibition counterscreen | max response, % | hit rate 12% among 300,000; in the data active = max response mostly above about 13%, no sharp cut-off; inactive = mostly below about 14%; note: read at 38.3 µM for the half of the compounds with a filed dose; 0% is about no effect
# The depositor's hits bear a star; ? = inconclusive; / = no result given; ! = not active in a repeat. Unless noted, calls come from the whole dose curve; as a rule, active = well fitted curve in the direction sought with a large enough effect; inconclusive = small, poorly fitted or top-dose-only effect, or another doubt; inactive = no such curve, though single readings can be large; an effect the other way counts as inactive or inconclusive.
SMILES,AmpC detergent,Shiga toxin inh,NS1 function inh,AmpC inh no detg,CHX counter
Cc1cccc(-c2noc(CNC(=O)c3ccccc3Br)n2)c1,13%,/,/,/,/
CC(C)Nc1ncnc2c1cnn2-c1ccc(Cl)cc1,?,31*,-131%,-14%,21*
Nc1nc2ccccc2n1/N=C/c1ccc(-c2ccccc2)o1,-6%,72*,-101%,-21%,25*
O=C(O)c1cc2c(ccc3ccccc32)oc1=O,-10%,-13,-92%,-13%,-4
Nc1ccc(O)c2c(=O)cc(-c3ccccc3Cl)oc12,?,61*,2%,-16%,45*!
Cn1cccc1CNCC(O)c1ccccc1 (configuration not stated),?,-8,12%,-24%,1
O=C(c1ccco1)N1N=C(c2ccccc2)CC1c1ccc2nccnc2c1 (configuration not stated),-1%,31,4%,95%,16*
COc1ccc(-n2c(SCC(=O)NCc3ccccc3)nc3n[nH]c(C)c3c2=N)cc1,-2%,/,/,/,/
COc1cc(/C=C2\N=C3CCCCCN3C2=O)ccc1O,-10%,114*,0%,-15%,30*
Cc1nc(-c2ccc(NC(=O)c3ccco3)cc2)cs1,6%,28,-63%,-11%,11*
C=CCN(c1ccccc1)S(=O)(=O)c1ccc2[nH]cc(C(=O)NCCOC)c(=O)c2c1,?,-6,?,26%,-2
NC(=O)c1ccsc1NC(=O)c1ccc(N2CCCC2=O)cc1,5%,22,4%,7.9µM*,22
Cc1ccc(C(=O)NCCOc2cccc(C)c2)cc1,4%,83*,-7%,-6%,37*
CCc1nc(C)cn1S(=O)(=O)c1cc(C)c(OC)c(C)c1C,-14%,-6,-10%,42%,-6
Cc1noc(Cn2c(=O)c3ccccc3n(CC(=O)Nc3ccccc3C(F)(F)F)c2=O)n1,1%,/,/,/,/
Cc1ccc(-n2c(COCC(=O)O)nc3cccnc32)cc1,-5%,/,/,/,/
CC1Cc2cc(/C(O)=C3/C(=O)C(=O)N(CCCn4ccnc4)C3c3ccncc3)ccc2O1 (configuration not stated),-8%,14,-12%,-20%,1
Cc1ccc(C(=O)NCc2ccco2)c(C)c1,-11%,24,13%,-2%,17
Cc1cc(C(=O)Nc2cccc3c2O[C@@H](CN(C)S(C)(=O)=O)[C@H](C)CN([C@@H](C)CO)C3=O)n(C)n1,/,/,/,-4%,/
CCOC(=O)c1c(NC(=O)COC(=O)C2CC2C)sc(C)c1C (configuration not stated),11%,-4,/,8%,-5
CCc1ccc(-c2csc(NC(=O)COC(=O)CCc3nc4ccccc4s3)n2)cc1,3%,53*,-4%,-38%,48*
CC(C)NC(=O)/C(C#N)=C/c1ccc2c(c1)OCCO2,-9%,85*,-3%,-16%,22*
CC(C)(C)OC(=O)N/N=C/c1cccc([N+](=O)[O-])c1,2%,82*,/,-17%,50*
CC1(C)Oc2ccc(NC(=O)C3COc4ccccc4O3)cc2O1 (configuration not stated),-3%,72,-184%,-14%,35*
O=C1c2ccccc2C(=O)N1CCn1c(=O)oc2ccccc21,4%,41*,-2%,?,31*
SMILES,AmpC detergent,Shiga toxin inh,NS1 function inh,AmpC inh no detg,CHX counter
CCCC(=O)Nc1nc(-c2ccc(OC)cc2)cs1,5%,138*,0%,-10%,40*
Cc1cccc(C)c1NC(=O)COC(=O)c1cc[n+]([O-])cc1,0%,/,/,-15%,/
COc1ccc(NC(=O)COC(=O)CNS(=O)(=O)c2ccc(C)cc2)c(OC)c1,?,-9,-19%,-21%,2
COc1ccc(CC(=O)Nc2nc3c(s2)CC(C(C)(C)C)CC3)cc1 (configuration not stated),-3%,/,/,/,/
Cc1nn(-c2ccccc2)cc1/C=N/O,-12%,28,-13%,-12%,-2
COc1cc(Cl)ccc1OCc1cc(C(=O)N(C)Cc2cn(C)nc2C)no1,10%,1,1%,97%,-2
CC(C)(C)OC(=O)NC(NC(=O)OCC1c2ccccc2-c2ccccc21)C(=O)O (configuration not stated),/,-3,/,/,-4
O=C(NCc1ccccn1)c1ccc(Br)s1,-4%,32*,-3%,-8%,17*
Nc1nnc(CC(=O)N/N=C/c2ccc(-c3ccc(F)cc3)o2)s1,2%,-1,6%,-15%,-2
Cc1ccc(/C=C/C(=O)NCC2COc3ccccc3O2)o1 (configuration not stated),-6%,18,/,26%,16*
Cn1c(CCNC(=O)c2ccco2)nc2cc(NC(=O)C3CCCCC3)ccc21,2%,37*,-4%,-19%,12*
COc1ccc(OC)c(NC(=O)c2ccc(-n3cccn3)nc2)c1,-6%,-9,-13%,-18%,1
Cc1nn(Cc2ccccc2Cl)c(Cl)c1C(=O)OCC(=O)NCc1ccco1,?,10,7%,-10%,11*
